NS3h inh CB: hepatitis C NS3 helicase inhibition, primary screen; hit rate 1.6% among 16,000; inhibition, % at 100 µM; AID 687043; NS3h Cy5-dT15 DNA binding, fluorescence polarization;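 active = inhibition above the average over every tested compound plus 3 SD, cut at about 40% in these data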
Cy5 interf NS3h: Cy5 fluorescence interference, HCV helicase counter-screen; Cy5-dT15 DNA with NS3h; actives lie on both sides; signal over control mean, under 1 quenches; fluorescence interference ratio at 100 µM; hit rate 6% among 16,000;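 active = compound fluorescence over control fluorescence at most 0.8, a quencher, or at least a set upper limit, an enhancer; inactive = ratio between 0.8 and the set upper limit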
* marks the source's active call; other numbers are inactive results. This is a sample that favours compounds with a hit; in the whole collection about 6.8% have one here.

SMILES	NS3h inh CB	Cy5 interf NS3h
CCOC(=O)c1c(-n2c(C)cc(/C=C3\NC(=O)NC3=O)c2C)sc2c1CCCC2	14	0.99
Cc1ccc2oc(C(Cl)(Cl)Cl)cc(=O)c2c1	-2	0.6*
CC(C)NC(=O)c1cnn2c1NC(c1ccc(Br)cc1)CC2C(F)(F)F (centres undefined)	10	1.1
COc1ccc(NC(=O)/C(C#N)=C/c2cc(C)n(-c3cccc4ccccc34)c2C)cc1	0	0.97
O=C(COc1ccccc1[N+](=O)[O-])Nc1ccc2oc(-c3cccc(Cl)c3)nc2c1	-19	1.1
C/C(=N/N=C1\NC(=O)C(CC(=O)Nc2ccc([N+](=O)[O-])cc2)S1)c1ccc(F)cc1 (centres undefined)	26	1
COc1ccc(/C=C2/SC(=S)N(CCCC(=O)OCCN(C)C)C2=O)cc1	4	0.8*
CCc1ccccc1NC(=O)c1cc2n(n1)C(C(F)(F)F)CC(c1ccccc1)N2 (centres undefined)	6	1
COc1ccc(C2CC(C(F)(F)F)n3ncc(C(=O)N4CCN(Cc5ccccc5)CC4)c3N2)cc1OC (centres undefined)	9	0.61*
CCOCCOC(=O)c1ccc(NC(=O)COc2cc(C)ccc2C(C)C)cc1	8	0.99
CC(C1CC1)N(Cc1ccccc1)C(=O)c1ccc(F)cc1 (centres undefined)	10	0.59*
COc1ccc2c(c1)OCC/C2=N/OC(=O)c1ccc(C)cc1	20	1
CCN(CC)c1ccc(NC(=O)c2ccc(-c3ccc([N+](=O)[O-])cc3C)o2)cc1	8	0.97
COc1cc(OC)c(OC)cc1CN1CCN(S(C)(=O)=O)CC1	-16	1
O=C1C(Cl)=CC(=NS(=O)(=O)c2ccccc2)C=C1Br	32	0.66*
C=CCNC(=O)c1ccc(-c2ccc([N+](=O)[O-])cc2)o1	24	0.96
Cc1cccc(-n2c(O)c(C3=c4ccccc4=NC3=O)sc2=O)c1	4	0.92
CC1C(C(=O)N(C=O)c2ccccc2)C2C=CC1C21CC1 (centres undefined)	4	0.96
COc1cc(C2C3=C(CC(C)(C)CC3=O)OC3=C2C(=O)CC(C)(C)C3)cc(I)c1O	7	1.1
C#CC(C)(C)NC(=O)CN(c1ccc(C)cc1)S(=O)(=O)c1ccc(F)cc1	6	0.97
O=C(/C=C/c1ccccc1)c1ccc([N+](=O)[O-])cc1	-8	0.92
O=c1c2ccccc2nc2ccc3nnnn3n12	-13	0.73*
O=C(NCCc1ccccc1)c1nn2c(c1Br)NC(c1cccs1)CC2C(F)(F)F (centres undefined)	4	0.54*
Cc1ccc(N2CN=C(c3ccccc3)NC2=S)cc1	14	0.75*
CCOC(=O)c1sc(NC(=O)c2ccc(S(=O)(=O)N3CCOCC3)cc2)c(C(=O)OCC)c1C	10	0.97
SMILES	NS3h inh CB	Cy5 interf NS3h
COc1ccc(CN2CCN(Cc3ccc(C)cc3)CC2)cc1OC	-9	1
COc1ccc(C(=O)Nc2ccc(C)cc2C)cc1OC	6	1
CCc1nnc(NS(=O)(=O)c2ccc(NC(=O)c3cc4ccccc4cc3OC)cc2)s1	23	1
CC(C)(C)c1ccc(OCC(=O)Nc2cccc(C(=O)Nc3nccs3)c2)cc1	-6	0.8*
Nc1nnnn1/N=C\c1ccc(OCc2ccccc2)cc1	-5	1.1
O=[N+]([O-])c1ccccc1NC(=NS(=O)(=O)c1ccccc1)c1ccccc1	5	0.99
COC(=O)c1ccc(/C=C2\SC(=Nc3ccc(Br)cc3)NC2=O)cc1	9	0.99
Cc1cc(NC(=O)c2ccc(-c3cccc(Cl)c3)o2)ccc1NC(=O)c1ccco1	-1	1.1
Cc1cc(C)c(OCC(=O)Nc2ccc(I)cc2)c(C)c1	2	1.1
O=S(=O)(Nc1ccc(Br)cc1)c1ccc(Cl)cc1	10	0.79*
O=C1c2ccccc2C(=O)N1/N=C\c1c(O)ccc2ccccc12	9	0.62*
COc1ccc(OC)c(NC(=O)COc2ccc(Br)cc2C)c1	-4	1
O=c1cc(-c2ccccc2)nc2cc(-c3cccc(Cl)c3)[nH]n12	-58	1.2*
Cc1ccc(/C=C2/SC(=S)NC2=O)s1	13	0.79*
COc1ccc(OCC(=O)N2CCN(c3ccc([N+](=O)[O-])cc3)CC2)cc1	16	1
Cc1cc(C(=O)NCCCN(C)C)ccc1[N+](=O)[O-]	-11	0.94
COc1ccc(C(=O)Nc2cccc3nsnc23)cc1	23	0.99
COc1ccc(CN2CCN(S(=O)(=O)c3ccc(C)cc3)CC2)cc1OCc1ccccc1	10	0.74*
[O-][n+]1cc(O)c(Br)c2ccccc21	11	0.7*
CCc1ccccc1N(CC(=O)Nc1ccc(Br)cc1)S(C)(=O)=O	9	1
O=C(Cc1ccccc1)Nc1ccc2oc(-c3ccc(Cl)cc3Cl)nc2c1	-36	1.3*
Cc1nn(-c2ccccc2)c(C)c1-c1cccc([N+](=O)[O-])c1	3	0.89
O=C(CSc1nc2ccccc2[nH]1)Nc1ccc(F)c([N+](=O)[O-])c1	16	0.85
